Source: PubChem
Rows were chosen to be rich in hits. Some 3.7% of all compounds tested hit in one or more screens of this group.
IL-2 act: qHTS of IL-2 Activators; IL-2 activation reporter assay, cell-based qHTS; stimulated with anti-CD3/CD4/CD28 beads; in transgenic mouse T cells; activation, % (series mostly up to about 46 µM); hit rate 0.065% among 360,000; in the data active = activation above about 50%; inconclusive = mostly about 30% to 49%
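Using fluorescent plate cytometry, EGFP and DsRed are detected in transgenic mouse T cells stimulated 18 h at 37 degrees C with antibody-coated beads after 60 min compound pretreatment.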
Nrf2 ARE act: qHTS of Nrf2 Activators; AREc32 ARE-luciferase reporter (MCF7-derived line), luminescence, 24 h; Potency, µM (highest dose often 46.1 µM), most hits filed as activators; hit rate 0.31% among 410,000; note: nearly all actives have a fitted effect of over 65% in size
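Quantitative high-throughput format: AREc32 reporter cells, 1000 per well, received compound by pin transfer and were incubated 24 hr at 37 deg C, 5% CO2, before Steady-Glo luminescence detection.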
miR-21 act: qHTS Assay for Modulators of miRNAs and/orActivators of miR-21. HeLa miR-21 FLuc reporter, luciferase, 48 h. Potency, µM (top dose mostly 38.3 µM), actives largely listed as activators. 340,000 tested, under 10 active. AID 2288, 2010;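 note: miR-21 action dims this reporter so a rising signal means less miR-21 action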
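Luminescence from a firefly luciferase reporter carrying a miR-21 binding site downstream, stably expressed under a CMV promoter in HeLa cells that make miR-21 endogenously, reports miRNA modulation after 48 h compound exposure up to approximately 40uM final.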
ClpP mod: qHTS Assay for Activators of ClpP. ATP-dependent Clp protease proteolytic subunit (Bacillus subtilis (strain 168)), P80244. purified B. subtilis ClpP, FRET peptide cleavage, 20 min. Potency, µM (highest dose often 57.5 µM). hit rate 1.9% among 340,000. AID 651965, 2013; active = well fitted falling curve with a large enough effect; inconclusive = small, poorly fitted or top-dose-only effect; inactive = no such curve, though single readings can be large or run the other way; note: the source files actives as falling curves though it sought activators and does not explain the sign; nearly all actives have a fitted effect of over 65% in size
Target sequence (P80244 whole entry, looked up): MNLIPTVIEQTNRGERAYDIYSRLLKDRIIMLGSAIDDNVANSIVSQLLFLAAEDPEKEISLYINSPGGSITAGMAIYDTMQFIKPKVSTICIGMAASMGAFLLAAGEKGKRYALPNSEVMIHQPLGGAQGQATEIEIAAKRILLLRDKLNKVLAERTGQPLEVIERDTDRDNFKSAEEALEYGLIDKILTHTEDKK
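ClpP 10 microg/mL final, pH 8 Tris/KCl buffer with BSA, glycerol, Tween-20; compound pinned in; FRET-FV substrate; RT 20 min; Ex320/Em430; ΔFRET vs ADEP 5.8 microM, DMSO, no enzyme.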
Nrf2 inh: Nrf2 qHTS screen for inhibitors. A549 ARE-Fluc reporter, luciferase luminescence, 18-24 h. Potency, µM (series often up to 46 µM), hits mostly inhibitors. hit rate 2.1% among 360,000. AID 504444, 2011; note: nearly all actives have a fitted effect of over 60% in size
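Two sequential reads on A549 ARE_Fluc cells exposed to compound for 18-24 h: a CellTiter-Fluor fluorescence read for viability, then a luciferase luminescence read for Nrf2/ARE activity.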
A549 viability: Nrf2 qHTS screen for inhibitors: counterscreen for cytotoxicity; A549 ARE-Fluc cells, CellTiter-Fluor viability, 18-24 h; Potency, µM (top dose mostly 46 µM), actives largely listed as inhibitors; hit rate 0.16% among 390,000; AID 504648, 2011
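A549 ARE_Fluc cells in 5% FBS OPTI-MEM were exposed to compounds in concentration-response for 18-24 h at 37 deg C. Viability was read by CellTiter-Fluor fluorescence (Ex 405/Em 525) after 30 min, before the luciferase read.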
Of the large screens only hits and unclear results are named; the others gave an inactive call; ! = not confirmed by another sample. Unless noted, calls come from the whole dose curve; as a rule, active = well fitted curve in the direction sought with a large enough effect; inconclusive = small, poorly fitted or top-dose-only effect, or another doubt; inactive = no such curve, though single readings can be large; an effect the other way counts as inactive or inconclusive.

Cc1ccccc1NC(=O)N1CCCC(c2nc(-c3ccc(C(C)C)cc3)no2)C1 (stereo unspecified)	Nrf2 inh 5.8µM, A549 viability inconclusive
Cc1ccc(-c2nnc(Nc3ccccc3)c3ccccc23)cc1S(=O)(=O)N1CCOCC1	none (no result: IL-2 act)
O=C(NN1C(=O)NC2(CCCCC2)C1=O)c1cc2cc(Cl)ccc2o1	none (no result: miR-21 act)
CCCCOc1ccc(C(=O)Nc2ccncc2)cc1	Nrf2 inh 9.2µM
Cc1cccc(N=C2NC(=O)/C(=C/C=C/c3ccco3)S2)c1C	Nrf2 ARE act inconclusive, A549 viability inconclusive
CCn1ncc([C@@H]2C[C@H]3CN(Cc4cccc(Cl)c4)C(=O)[C@]34CCCN24)c1C	none (no result: ClpP mod)
CCOC(=O)c1c(C)oc2nc(C)nc(N(C)Cc3ccccc3)c12	Nrf2 inh 13µM (no result: IL-2 act)
COc1cc(C2Nc3ccccc3C(=O)N2c2ccccc2OC)ccc1O (stereo unspecified)	ClpP mod 32µM
CC1CC(C)CN(S(=O)(=O)c2ccc(C(=O)NCc3ccc4c(c3)OCO4)cc2)C1 (stereo unspecified)	Nrf2 inh 10µM
CCOC(=O)c1ccccc1Nc1nc2ccc(C)cc2n2nnnc12	none (no result: IL-2 act)
Cc1nn2c(C)c(C(=O)NCc3ccc(OC(C)C)cc3)cnc2c1-c1ccc(F)cc1	none (no result: IL-2 act)
O=C(NCCO)c1ccc2[nH]c3ccccc3c2c1	ClpP mod 25µM (no result: Nrf2 inh)
Oc1ccccc1/C=N/NC(=S)NC1CC2CCC1C2 (stereo unspecified)	none
CCOc1ccc(C2C(=O)N(C3CCCCC3)CC(=O)N2C2CCCC2)cc1OC (stereo unspecified)	none (no result: IL-2 act, Nrf2 inh)
Cc1cc(C(=O)Nc2cccc(S(=O)(=O)N3CCCC3)c2)c2ccccc2n1	Nrf2 inh inconclusive (no result: miR-21 act)
CCCN(CCC)CCCNC(=O)c1cc2c(=O)[nH]c3ccccc3c2n1C	none
Cc1ccc(N2CCN(C(=O)c3cn(C)c4ccc(S(=O)(=O)N(C)C5CCCCC5)cc4c3=O)CC2C)cc1 (stereo unspecified)	none (no result: IL-2 act)
Nc1ccc(/C=C/c2cccc3cccnc23)cc1	none (no result: IL-2 act, Nrf2 ARE act, miR-21 act, Nrf2 inh, A549 viability)
COc1ccccc1NC(=S)N/N=C1\CC(C)(C)Oc2ccc(O)cc21	ClpP mod 25.1µM
CS(=O)(=O)c1ccc(Cl)c(NC(=O)COC(=O)c2ccc(F)cc2Cl)c1	Nrf2 inh 11.6µM
CC(=O)Nc1cccc(-c2cn3ccc(C)cc3n2)c1	Nrf2 inh inconclusive
C[N+]1(CC(=O)c2ccccc2)CCc2ccccc2C1 (stereo unspecified)	none (no result: IL-2 act, Nrf2 ARE act, miR-21 act, Nrf2 inh, A549 viability)
O=C1COc2ccc(S(=O)(=O)CCC(=O)N3CCN(c4cccc(Cl)c4)CC3)cc2N1	Nrf2 inh inconclusive
O=C(Nc1nc2nccc(-c3ccccc3)n2n1)c1ccc(F)cc1	ClpP mod 28.2µM
Cc1nc(-c2ccc(NC(=O)c3ccco3)cc2)cs1	Nrf2 inh 7.31µM
COc1ccccc1N/C(N)=N/c1nc(CSc2ccc(C)cc2)cc(=O)[nH]1	Nrf2 inh 21µM
CC1CCN(C(=O)CSc2nnc3c(n2)[nH]c2ccccc23)CC1	Nrf2 inh 8.2µM
Cc1ccc(N2C(=O)C(CC(=O)Nc3ccc(F)cc3)N(Cc3ccc4c(c3)OCO4)C2=O)cc1 (stereo unspecified)	miR-21 act inconclusive (no result: IL-2 act)
Cc1cccn2c(=O)c3cc(C(N)=S)c(=N)n(CCCOC(C)C)c3nc12	ClpP mod 15.8µM
O=c1c(S(=O)(=O)c2ccccc2)cn(Cc2ccccc2)c2cc(N3CCOCC3)c(F)cc12	ClpP mod 28.2µM, Nrf2 inh inconclusive (no result: IL-2 act)
O=C(COC(=O)c1ccccc1-n1cnnn1)c1ccc(Br)cc1	ClpP mod 16µM, Nrf2 inh inconclusive (no result: miR-21 act)
CCC1=Nc2cc(C(=O)NC3CCC(C)CC3)ccc2Sc2ccc(C)cc21 (stereo unspecified)	Nrf2 inh inconclusive (no result: IL-2 act)
Cc1cccc(NC(=O)c2c(NC(=O)c3ccco3)sc3c2CCC(C(C)(C)C)C3)c1 (stereo unspecified)	none (no result: IL-2 act)
COc1ccc(NC(=O)COc2ccc(S(=O)(=O)NC3CCCCC3)cc2)c(OC)c1	none (no result: IL-2 act)
O=C(NN1C(=O)NC2(CCCCC2)C1=O)c1ccc(-c2ccc(Cl)cc2)o1	ClpP mod 6.3µM (no result: miR-21 act)
O=C(Nc1cccc(S(=O)(=O)N2CCCC2)c1)c1cc(-c2ccccn2)nc2ccccc12	Nrf2 inh 9.2µM (no result: ClpP mod)
Cc1cccc(C)c1NC(=O)C(c1ccc(C(F)(F)F)cc1)n1c(=O)c(-c2cc3ccccc3[nH]2)nc2ccccc21 (stereo unspecified)	none (no result: Nrf2 ARE act, miR-21 act, Nrf2 inh, A549 viability)
COc1cc(NC(=O)Cc2c(C(=O)O)c(C)cn2C)cc(OC)c1	none (no result: IL-2 act, Nrf2 inh)
O=C(Nc1ccc(Oc2cccc(C(F)(F)F)c2)nc1)c1cccs1	Nrf2 inh 16µM (no result: ClpP mod)
CCN(CC)C(=O)C1=C(C)Nc2nc3ccccc3n2C1c1cccc(Cl)c1 (stereo unspecified)	none (no result: IL-2 act)
Nc1cc(S(=O)(=O)N2CCN(S(=O)(=O)c3ccc4c(c3)OCCO4)CC2)ccn1	none (no result: IL-2 act, Nrf2 ARE act, miR-21 act, ClpP mod)
CC1CCCCN1S(=O)(=O)c1ccc(C(=O)Nc2nnc(-c3ccco3)o2)cc1 (stereo unspecified)	Nrf2 inh 21µM, A549 viability inconclusive
Cc1ccc(NC(=O)Cn2c(=O)n(CCCCC(=O)NCCc3ccccc3)c(=O)c3ccccc32)cc1	none (no result: IL-2 act)
c1ccc(CNc2nc(NCC3CC3)nc3cc(-c4ccccc4)sc23)cc1	ClpP mod inconclusive (no result: miR-21 act, Nrf2 inh, A549 viability)
O=C(Cc1cccc(NC(=O)C2CCCN(C(=O)C3CC3)C2)c1)Nc1ccc(C(=O)N2CCCCC2)cc1 (stereo unspecified)	none (no result: miR-21 act)
Cc1nnc(NC(=O)c2oc3ccccc3c2C)s1	Nrf2 inh inconclusive
CC(=O)c1c(C)oc2ccc(N(C(=O)Oc3ccccc3)S(=O)(=O)c3ccc(C(C)(C)C)cc3)cc12	Nrf2 inh inconclusive (no result: IL-2 act)
COc1cc(C2SC[C@H]3C(=O)N(c4ccccc4)C(=O)N23)cc(OC)c1OC (stereo partly specified)	none (no result: IL-2 act)
O=C(c1ccc2nsnc2c1)N1CCN(c2ccc([N+](=O)[O-])cc2)CC1	Nrf2 inh 23µM
O=C(Nc1nnc(S(=O)(=O)N2CCCCC2)s1)c1cccc(Br)c1	Nrf2 inh 25.9µM
CS(=O)(=O)c1ccc(Cl)c(NC(=O)CCl)c1	Nrf2 ARE act inconclusive, miR-21 act inconclusive, Nrf2 inh 20.6µM
O=C(Nc1ccncc1)C1CCN(S(=O)(=O)c2cccc(C(F)(F)F)c2)CC1	Nrf2 inh 16.4µM (no result: miR-21 act)
CCCCNc1nc2c(-c3cccc(Br)c3)nnn2c2ccccc12	none (no result: IL-2 act)
CCOc1cc(/C=N/Nc2cccc(C(=O)O)c2)ccc1OC(=O)c1ccccc1	Nrf2 inh inconclusive (no result: ClpP mod)
Cc1cccc(N2CCN(S(=O)(=O)c3ccc4c(c3)C(C(C)C)C(=O)N4)CC2)c1C (stereo unspecified)	Nrf2 inh 13µM (no result: IL-2 act)
